Reference: PubChem BioAssay AID727 (The Scripps Research Institute Molecular Screening Center, 2007)
Screen size: about 97,000 compounds; about 810 (0.84%) were called active. No stated cut-off is given here; in the data, active means inhibition above about 19%; inactive means the rest. The full list was thinned out, with actives kept by preference.

biological target: Focal adhesion kinase 1 (Homo sapiens) (UniProt Q05397); assay: human PTK2 enzyme activity blockers – biochemical, primary screen (AID 727); settings: biochemical FAK kinase activity assay; hits give high values;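 tested at 7 µM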;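 further: 0% = DMSO and 100% = reference compound high control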
Sequence (Q05397 whole entry, looked up): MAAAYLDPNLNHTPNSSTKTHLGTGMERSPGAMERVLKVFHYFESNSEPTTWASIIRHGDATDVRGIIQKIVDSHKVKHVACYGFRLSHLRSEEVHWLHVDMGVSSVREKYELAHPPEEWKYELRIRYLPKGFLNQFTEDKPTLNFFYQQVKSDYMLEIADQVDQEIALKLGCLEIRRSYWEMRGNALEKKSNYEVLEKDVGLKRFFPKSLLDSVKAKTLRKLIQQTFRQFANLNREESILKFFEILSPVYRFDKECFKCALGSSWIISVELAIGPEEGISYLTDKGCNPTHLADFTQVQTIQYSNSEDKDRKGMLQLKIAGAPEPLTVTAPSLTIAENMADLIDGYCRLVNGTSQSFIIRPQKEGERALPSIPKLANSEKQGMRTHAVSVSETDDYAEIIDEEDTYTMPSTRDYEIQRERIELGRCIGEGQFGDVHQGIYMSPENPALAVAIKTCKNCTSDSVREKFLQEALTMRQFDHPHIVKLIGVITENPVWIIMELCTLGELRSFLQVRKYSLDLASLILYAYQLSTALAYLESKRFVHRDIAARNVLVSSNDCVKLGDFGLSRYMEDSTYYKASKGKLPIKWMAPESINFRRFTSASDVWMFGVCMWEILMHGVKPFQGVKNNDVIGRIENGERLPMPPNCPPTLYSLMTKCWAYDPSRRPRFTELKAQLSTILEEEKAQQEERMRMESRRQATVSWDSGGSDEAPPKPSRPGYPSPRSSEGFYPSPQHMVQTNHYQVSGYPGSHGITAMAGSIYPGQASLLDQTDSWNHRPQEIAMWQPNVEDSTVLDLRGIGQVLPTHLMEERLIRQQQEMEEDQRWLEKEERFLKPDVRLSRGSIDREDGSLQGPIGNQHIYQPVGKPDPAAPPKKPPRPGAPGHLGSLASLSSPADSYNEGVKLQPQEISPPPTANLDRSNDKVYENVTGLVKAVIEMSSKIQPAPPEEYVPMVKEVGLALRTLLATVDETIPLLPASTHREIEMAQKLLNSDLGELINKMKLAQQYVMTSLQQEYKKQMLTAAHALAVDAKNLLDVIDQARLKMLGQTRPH

inhibition, active:
COCCn1c(C)cc(C(=O)CSc2ncnc3sc4c(c23)CCC4)c1C 83.3%
Fc1ccc(-c2ccc(-c3nn4c(-c5ccco5)nnc4s3)o2)cc1 19.2%
Cn1c(CCN2CCCCCC2)nc2cc(NC(=O)Nc3ccccc3)ccc21 22.2%
O=C(c1ccc2c(c1)C(=O)N(c1ccc(Cl)cc1)C2=O)N1CCN(c2ccccn2)CC1 22.9%
CCN(CC)S(=O)(=O)c1cc([N+](=O)[O-])ccc1NNC(=O)Nc1ccccc1 22.7%
Clc1ccccc1CSc1nnc(-c2ccco2)c(-c2ccco2)n1 31.9%
Nc1c(-c2ccc(F)cc2)cnc2ncnn12 19.1%
COC(=O)c1c(NC(=O)CSc2nncs2)sc2c1CCCCC2 19.5%
Cc1cccn2c(=O)c3cc(C(=O)N4COCC4(C)C)n(C)c3nc12 25.2%
COc1cc(N=Cc2c(O)[nH]c3ccccc23)cc(OC)c1OC 73.4%

inhibition, inactive:
CC1CCN(C(=O)c2cc3nc(C4CC4)cc(C(F)(F)F)n3n2)CC1 0.8%
CCOC(=O)CNC(=O)CSc1nnnn1-c1cc(C)ccc1C -0.99%
COc1cc(OC)c(NC(=O)c2ccc(Br)o2)cc1Cl 2.86%
Cc1c(NC(=O)c2cc(-c3ccc(Cl)s3)nc3ccccc23)c(=O)n(-c2ccccc2)n1C 2.95%
CCOC(=O)CSc1nc2ccc(C)cc2[nH]1 -1.86%
COC(=O)c1ccc(NC(=O)C23CC4CC(C2)CC(n2cnc(Cl)n2)(C4)C3)cc1 2.71%
Cc1cccc(NC(=O)Cn2cc(C(=O)c3ccco3)c3ccccc32)c1 -4.82%
CCOc1ccc(N=Cc2c(O)n(-c3cccc(C)n3)c(=O)c3ccccc23)cc1 -4.03%
CN(C)/C=C(\C#N)C(=O)c1cccnc1Oc1ccc(F)cc1F -5.85%
Cc1nn(-c2ccccc2)c(Cl)c1C(=O)Nc1ccccc1 1.43%
Cc1ccc(SCC(=O)NC(=O)NCc2ccco2)c(C)c1 6.63%
O=C(NC1CCN(C(=S)NCc2ccco2)CC1)c1ccc(F)cc1 2.16%
COc1ccc(C(=S)Nc2ccccc2)cc1 -5.15%
CCn1c(SCc2ccc(C)cc2)nnc1-c1nn(-c2ccccc2)ccc1=O 3.11%
Cc1[nH]n(-c2ccc([N+](=O)[O-])cc2)c(=O)c1C=NCCN1CCN(C(=O)c2ccccc2F)CC1 6.47%
Cc1nc(NNC(=O)c2ccccc2)cc(-c2ccccc2)n1 -0.62%
Cc1[nH]c2ccccc2c1C(=O)COC(=O)C(C)C -1.84%
NC(=O)c1ncc(C(F)(F)F)cc1Oc1ccc(F)cc1 1.7%
COc1ccc(C)cc1N(C)C(=O)c1coc(=O)c2ccccc12 1.58%
CCOC(=O)c1c(N)sc(C(C)=O)c1C -0.36%
CC(CNc1ccc([N+](=O)[O-])cc1)NC(=O)c1ccccc1Br (stereo unspecified) 1.61%
CCn1c(SC)nc(O)c(C(c2ccc(OC)c(O)c2)c2c(O)nc(SC)n(CC)c2=O)c1=O -2.86%
O=C1C(=O)N(c2ccccc2)c2ccccc21 -1.97%
COc1cc(C(=O)Nc2nccs2)cc(OC)c1OC -2.65%
FC(F)(F)c1nnc2sc(-c3ccco3)nn12 -8.22%
CCOC(=O)c1c(NC(=O)CSc2nnc(C)c(=O)[nH]2)sc2c1CCC2 -5.37%
Cc1ccc(CNC(=O)COc2ccc(S(=O)(=O)NC(C)C)cc2)cc1 -1.67%
Cc1no[n+]([O-])c1COc1ccccc1/C=C1\NC(=S)NC1=O 1.38%
CCOc1ccc(NC(=O)CC2NCCNC2=O)cc1 (stereo unspecified) 0.06%
COc1cccc(/C=N/NC(=O)C(=O)N2CCCC2)c1 -2.37%
C[C@H](NC(=O)OC(C)(C)C)c1nnc(SCC(=O)Nc2ccc(Br)cc2)o1 -1.41%
CCCc1ccc(OCc2ccc(C(=O)N/N=C/c3cccc([N+](=O)[O-])c3)o2)c(OC)c1 1.02%
COC(=O)c1[nH]c2ccccc2c1NS(=O)(=O)c1ccc(OC)cc1OC 0.04%
O=[N+]([O-])c1cccc(-c2nnc3c4ccccc4c4ccccc4n23)c1 17.7%
Clc1ccccc1-c1cc(COc2ccc3ccccc3c2)no1 5.83%
CC(=NCc1ccco1)c1c(C(F)(F)F)[nH]n(-c2nc3ccccc3s2)c1=O 5.23%
CCn1c(CNC(=O)c2ccccc2)nnc1SCC(=O)N1CCN(c2ccccc2)CC1 1.01%
Cc1cccc(Nc2ccccc2C(=O)NCc2ccco2)c1C -0.25%
CCN(c1ccccc1)S(=O)(=O)c1ccc(NC(=O)C(C)(C)C)cc1 -0.76%
COC(=O)/C(=C\Nc1ccccc1)NC(=O)c1ccc(Cl)cc1Cl 0.67%
CCCNC(=O)Nc1ccccc1C(=O)Nc1ccc(OC)cc1 4.85%
CC(C)CC(N=C1NC(C)(C)Cc2ccccc21)C(=O)O (stereo unspecified) -1%
Cc1c(NC(=O)CCCOc2ccccc2)cccc1[N+](=O)[O-] 5.03%
Cc1ccc(NC(=S)NC(=O)c2ccc(-c3ccccc3)cc2)c(C)c1 1.93%
CCC(C)(C(=O)NC1CCCCC1)N(C)C(=O)c1ccc2c(c1)OCO2 (stereo unspecified) -1.51%
Cc1cccc(-n2nc3c(c2NC(=O)c2ccc(Br)o2)CSC3)c1C -10.1%
CCOC(=O)C1=C(CN2CCc3ccccc32)NC(=O)NC1c1cc(C)ccc1C (stereo unspecified) 4.94%
Cc1nonc1NC(=O)c1ccccc1Br -1.88%
CCC(=O)Nc1ccc2c(c1)nc(CCN1CCN(C)CC1)n2C -1.8%
CCc1ccc(CNC(=O)C2CC(=O)N(CCc3ccc(C)cc3)C2)cc1 (stereo unspecified) -1.09%
CCOC(=O)c1cnc(-c2ccccc2)nc1Oc1ccc(C)cc1 4.12%
S=c1[nH]nc(-c2ccco2)n1/N=C/c1ccc(Br)s1 15.6%
Nc1nc(SCc2ccccc2Cl)n[nH]1 1.47%
Cc1ccc2c(c1)N(CC(=O)N(Cc1ccccn1)Cc1ccco1)C(=O)C(C(C)C)O2 (stereo unspecified) 0.38%
Cc1ccc(CN(N=Nc2nonc2N)c2nonc2N)c(C)c1 -1.18%
CCc1nnc(NC(=O)c2nc3nccc(C)n3n2)s1 -3.17%
COC(=O)c1c(NC(=O)c2cccs2)sc2c1CCCC2 -3.96%
Cc1ccc(C(=O)N/C(=C/c2ccco2)C(=O)NCCc2c[nH]c3ccccc23)cc1C 4.25%
COCCOC(=O)c1sc(=S)n(CCOC)c1N 0.4%
COc1cc(C2CC(=O)c3cnc(NC(C)=O)nc3C2)cc(OC)c1OC (stereo unspecified) 0.08%
CCOC(=O)c1cc(NC(=O)c2ccc(Cl)cc2)c(=O)oc1-c1ccccc1 -2.61%
Cc1ccc(S(=O)(=O)/N=C(/Nc2ccccn2)c2ccc(Cl)cc2)cc1 -9%
O=C(Cc1ncc(C(F)(F)F)cc1Cl)Nc1cccc(Br)c1 -7.54%
N=c1c2c3c(sc2nc2n1CCCCC2)CCCC3 0.27%
CCCNC(=S)N1CCC(NC(=O)C23CC4CC(CC(C4)C2)C3)CC1 0%
CCOC(=O)c1c(NC(=O)CSc2nnc(CNc3ccc(C)cc3C)o2)sc(C)c1C 0.35%
O=C(CSc1nc2[nH]ncc2c(=O)n1-c1ccccc1)N1CCCc2ccccc21 0.8%
O=C(c1ccccn1)c1ncc(C(F)(F)F)cc1Cl -4.84%
CCOC(=O)c1sc2nc(SC)nc(-c3ccccc3)c2c1N 2.16%
O=C(O)CCC(=O)NCc1ccc(C(=O)O)cc1 -0.4%
Nn1c(Cc2cccc3ccccc23)nnc1SCC(=O)N1CC(=O)Nc2ccccc21 -1.43%
Cc1nc(N2CCOCC2)nc2c1CCCC2 -0.58%
CCOC(=O)c1cc(C#N)c(N2CCCCC2)nc1-c1ccccc1 4.29%
O=C(Nc1ccc(Cl)cn1)c1cnn2cccnc12 5.62%
COc1ccc(-c2oc3ncn(Cc4ccco4)c(=N)c3c2-c2ccc(OC)cc2)cc1 3.43%
Cc1cccc(N2CCN(C(=O)c3cnn4c(C(F)F)cc(-c5ccccc5)nc34)CC2)c1C 2.11%
Cc1nc2ccccc2c(-c2ccccc2)c1C(=O)c1ccccc1 0.7%
Cc1nnc2sc(-c3ccco3)nn12 0.33%
OC(C#CCN1CCOCC1)(c1ccccc1)C1CCCCC1 (stereo unspecified) 0.89%
Cc1cc(C)c2c3c(sc2n1)C(c1ccccc1)C(C#N)=C(N)O3 (stereo unspecified) 1.94%
C=C(C)CNC(=S)/N=c1\scc(C)n1CC -6.21%
CCOc1ccc(C(O)Cn2c(=N)n(CCN3CCCCC3)c3ccccc32)cc1 (stereo unspecified) 0.54%
COC(=O)c1ccc(OCC(=O)NC(C)(C)C)cc1 -0.09%
COc1ccc(N/N=C2/CCCCC2=O)cc1 -0.48%
CC1Cc2ccccc2N1C(=O)c1cc2sccc2n1Cc1ccccc1 (stereo unspecified) -0.85%
Cc1cc(NC(=O)Nc2ccccc2)n(-c2ccccc2)n1 -1.43%
